The record followed here is PubChem BioAssay (Tox21).

The structures appear in SMILES notation. Several values for one entry are separate records, joined by “and”; a condition that tells them apart may be missing. Equal values may be shown once. Some structures have more than one record in an assay (separate samples or runs), and their calls can disagree. Activity calls are given as the source filed them. A call without a number means that no potency is given here. Unless noted, calls come from the whole dose curve.

Chain of Estrogen receptor (Homo sapiens) (P03372 whole entry, looked up): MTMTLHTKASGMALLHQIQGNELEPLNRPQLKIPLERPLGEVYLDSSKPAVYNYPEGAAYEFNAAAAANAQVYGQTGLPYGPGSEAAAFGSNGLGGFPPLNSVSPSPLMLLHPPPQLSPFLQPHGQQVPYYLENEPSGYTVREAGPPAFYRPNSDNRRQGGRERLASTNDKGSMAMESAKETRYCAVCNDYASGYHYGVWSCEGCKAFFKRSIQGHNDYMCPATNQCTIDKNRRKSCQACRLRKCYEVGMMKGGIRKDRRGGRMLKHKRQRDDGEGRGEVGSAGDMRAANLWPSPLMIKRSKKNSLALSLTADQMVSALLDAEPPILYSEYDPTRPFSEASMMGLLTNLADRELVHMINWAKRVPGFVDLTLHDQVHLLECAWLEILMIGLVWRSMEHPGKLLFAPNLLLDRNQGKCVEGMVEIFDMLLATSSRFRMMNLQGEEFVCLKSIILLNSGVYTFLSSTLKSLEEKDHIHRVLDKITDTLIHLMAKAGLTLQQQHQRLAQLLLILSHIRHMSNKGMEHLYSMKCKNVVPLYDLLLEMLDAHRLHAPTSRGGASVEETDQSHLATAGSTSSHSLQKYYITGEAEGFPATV

One experiment concerns the target Estrogen receptor (Homo sapiens) (UniProt P03372). The experiment is described as follows: qHTS assay to identify small molecule antagonists of the estrogen receptor alpha (ER-alpha) signaling pathway (AID 743069; active = well fitted curve in the direction sought with a large enough effect in the signal ratio in the repeat runs, not every such curve was filed as active; inconclusive = weak or mixed curves, or effect the other way; inactive = no such curve, though single readings can be large or run the other way; the % refers to the signal ratio; note: potency is the fitted concentration of half-maximal effect). As to conditions: HEK293 ER-alpha-UAS-bla, beta-lactamase ratio, antagonist mode; series mostly up to 69.4 µM; activity, negative = inhibition: at the top concentration. A digest of the protocol:
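Beta-lactamase FRET fluorescence is read after 2 hr at room temperature with LiveBLAzer B/G substrate. Before that, ER-alpha-bla HEK293 cells sit 4 hr after plating, then receive compound plus 17beta-estradiol and incubate 18 hr at 37C.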
Regarding `CCCCCCCC/C=C\CCCCCCCC(=O)O`, the “activity, negative = inhibition” value was -21.6% (inactive).

For the compound `CN(C)C`, the Potency entry was “inactive”.

On to `CCC(Cc1c(I)cc(I)c(N)c1I)C(=O)O` (stereo not drawn), for which the Potency entry is “inactive and 47.5 µM [inconclusive] (active)”. On the same count and under the same terms, next, `Cc1ccc([N+](=O)[O-])c(C)c1`: “inactive”; `O=C1CCc2ccccc2O1`: “inactive”.

Take `[Na+]`: the Potency entry was “inactive”. Consider `C1COCCN1`, for which the Potency result was “inactive”. On to `Nc1cc(Cl)c(N)c(Cl)c1`, for which the Potency result is “inactive”. Same read-out and setting: to `CC(C)(C)c1cccc(C(C)(C)C)c1O` belongs “inactive”; to `C=CCNCC=C`, “inactive”. Same read-out and setting: to `FC(F)(F)C(Cl)Br` (stereo not drawn) belongs “inactive”. Still for that read-out and setting: next, `CCCCCC1C(=O)CCC1CC(=O)OC` (stereo not drawn): “inactive”. For the compound `NCCOCCO`, the Potency result was “inactive”. On the same count and under the same terms, to `CNC[C@H](O)c1ccc(O)c(O)c1` belongs “inactive”; to `NCCS(=O)(=O)O`, “inactive”; to `Cc1ccc(S(=O)(=O)O)cc1C`, “inactive”.

On to `CC1(C)C(C=C(Cl)Cl)C1C(=O)OCc1cccc(Oc2ccccc2)c1` (stereo not drawn), for which the Potency result is “inactive”. Still for that read-out and setting: to `Cc1ccc(N)c([N+](=O)[O-])c1` belongs “inactive”.

As for `O=C(O)c1cc(=O)[nH]c(=O)[nH]1`, the Potency result is “inactive”.

System in the next experiment: not listed separately
As to the kind of experiment: qHTS assay to identify small molecule antagonists of the estrogen receptor alpha (ER-alpha) signaling pathway - cell viability counter screen (AID 743074).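 Note: HEK293 cells carrying ER-alpha-UAS-bla reporter stimulated with 17beta-estradiol; nearly all actives have a fitted effect of over 45% in size.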 As to conditions: ERalpha-bla HEK293 viability, CellTiter-Glo luminescence, 18 h; series mostly up to 69.4 µM; activity, negative = cytotoxicity: at the top concentration. (In general: Quantitative high-throughput screening tests each substance at several concentrations.)
As to `O=S1(=O)CCCO1`, the Potency result was “inactive”. Take `CCOC(=O)C(C)Oc1ccc(Oc2cnc3cc(Cl)ccc3n2)cc1` (stereo not drawn): the “activity, negative = cytotoxicity” value is 16.7% (inactive).

For `COC(=O)CC(=O)OC`, the Potency entry was “inactive”.

For the compound `C=C[Si](OCCOC)(OCCOC)OCCOC`, the Potency entry was “inactive”. As for `CN(C)/N=N/c1nc[nH]c1C(N)=O`, the Potency entry is “inactive”. As for `c1ccc2c(c1)[nH]c1ccccc12`, the “activity, negative = cytotoxicity” value was -28.4% (inactive). As for `CCCCCCC(C)O` (stereo not drawn), the Potency result is “inactive”. For the compound `CCC/C=C/C=O`, the Potency entry is “inactive”. In the case of `CCCCCCCCCCCCO`, the Potency entry was “inactive”. Same read-out and setting: next, `CC(C)[N+](C)(CCOC(=O)C1c2ccccc2Oc2ccccc21)C(C)C`: “inactive”. Same read-out and setting: to `C/C=C/C(=O)N(CC)c1ccccc1C` belongs “inactive”; to `COC(=O)c1ccc(C)cc1`, “inactive”; to `CCc1cccc2c3c([nH]c12)C(CC)(CC(=O)O)OCC3` (stereo not drawn), “inactive”.

For the compound `CCCCCCCCCCCCCO`, the Potency entry was “inactive”. `CC(C)=CCO`: the “activity, negative = cytotoxicity” value is 21.3% (inactive). Turning to `CC(=O)Oc1c(C)c(C)c2c(c1C)CC[C@@](C)(CCC[C@H](C)CCC[C@H](C)CCCC(C)C)O2`, the Potency entry is “inactive”.

For `Cc1ccc(C(C)(C)C)cc1`, the “activity, negative = cytotoxicity” value was 29% (inactive). On to `CCO[Si](CCCNC(N)=O)(OCC)OCC`, for which the Potency entry was “inactive”. Still for that read-out and setting: next, `OC[C@H]1O[C@@H]2O[C@H]3[C@H](O)[C@@H](O)[C@@H](O[C@H]4[C@H](O)[C@@H](O)[C@@H](O[C@H]5[C@H](O)[C@@H](O)[C@@H](O[C@H]6[C@H](O)[C@@H](O)[C@@H](O[C@H]7[C@H](O)[C@@H](O)[C@@H](O[C@H]1[C@H](O)[C@H]2O)O[C@@H]7CO)O[C@@H]6CO)O[C@@H]5CO)O[C@@H]4CO)O[C@@H]3CO`: “inactive”; `CC1(C)O[C@@H]2C[C@H]3[C@@H]4C[C@H](F)C5=CC(=O)C=C[C@]5(C)[C@@]4(F)[C@@H](O)C[C@]3(C)[C@]2(C(=O)CO)O1`: “inactive”; `CCCCCCCC/C=C\CCCCCCCC(=O)O`: “inactive”.

Take `CN(C)C`: the Potency entry was “inactive”. Still for that read-out and setting: next, `CCC(Cc1c(I)cc(I)c(N)c1I)C(=O)O` (stereo not drawn): “inactive”; `Cc1ccc([N+](=O)[O-])c(C)c1`: “inactive”.

`O=C1CCc2ccccc2O1`: the Potency result is “inactive”. Same read-out and setting: next, `[Na+]`: “inactive”; `C1COCCN1`: “inactive”. Consider `Nc1cc(Cl)c(N)c(Cl)c1`, for which the “activity, negative = cytotoxicity” value is 14.2% (inactive). As for `CC(C)(C)c1cccc(C(C)(C)C)c1O`, the Potency result was “inactive”. Same read-out and setting: next, `C=CCNCC=C`: “inactive”; `FC(F)(F)C(Cl)Br` (stereo not drawn): “inactive”.

In the case of `CCCCCC1C(=O)CCC1CC(=O)OC` (stereo not drawn), the “activity, negative = cytotoxicity” value was 15% (inactive). Consider `NCCOCCO`, for which the Potency result is “inactive”. Take `CNC[C@H](O)c1ccc(O)c(O)c1`: the Potency result is “inactive”.

`NCCS(=O)(=O)O`: the “activity, negative = cytotoxicity” value was 7.06% (inactive).

Consider `Cc1ccc(S(=O)(=O)O)cc1C`, for which the Potency result is “inactive”. The same measure, in the same setting: to `CC1(C)C(C=C(Cl)Cl)C1C(=O)OCc1cccc(Oc2ccccc2)c1` (stereo not drawn) belongs “inactive”. As for `Cc1ccc(N)c([N+](=O)[O-])c1`, the “activity, negative = cytotoxicity” value was 15.6% (inactive). For `O=C(O)c1cc(=O)[nH]c(=O)[nH]1`, the Potency result is “inactive”.
